Reference: PubChem BioAssay (Tox21)
Records with an inconclusive call do not appear. A number with no mark means an inactive call. Calls of active or inactive are those of the source. Calls come from the whole dose curve; as a rule, active = well fitted inhibition curve with a large enough effect in the repeat runs; inconclusive = weak or mixed curves, or effect the other way; inactive = no such curve, though single readings can be large or run the other way.

biological target: Nuclear receptor ROR-gamma (Homo sapiens) (UniProt P51449); assay: qHTS assay to identify small molecule antagonists of the retinoid-related orphan receptor gamma (ROR-gamma) signaling pathway (AID 1159521; note: nearly all actives have a fitted effect of over 50% in size; for activity change, negative = inhibition: top concentration of the series differs between compounds); details: Tet-on RORgamma CHO cells, RORE-luciferase, 16 h; series mostly up to 92.4 µM; activity change, negative = inhibition: at the top concentration
Excerpt: U.S. Tox21 Program National Center for Advancing Translational Sciences [NCATS] NIH Chemical Genomics Center [NCGC] U.S. Environmental Protection Agency [EPA] National Institutes of Environmental Health Sciences [NIEHS] National Toxicology Program [NTP] U.S. Food and Drug Administration [FDA] Tox21 Assay Overview: Nuclear steroid hormone receptors are involved in many biological processes including inflammatory responses, cell proliferation, and apoptosis. Environmental factors or compounds disrupting these nuclear receptor pathways and gene expression may promote susceptibility to immunotoxicants and autoimmune diseases. One important group of these expression factors are the retinoid-related orphan receptors. To assess compounds that may interfere with the retinoid-related orphan receptor gamma (ROR-gamma) transcription factor, a cell-based luciferase assay was used. The CHO cell-based assay utilizes a TET-inducible ROR expression factor and ROR response element-LUC reporter gene. Reporter gene activity was induced using Doxycycline Hyclate and measured after 16 hr incubation. Tet-on ROR gamma CHO cells were used to screen against the Tox21 10K compound library for ROR gamma antagonists by quantification of decreased reporter gene activity in terms of decreased luminescence.
Tox21 Assay Protocol Summary: Tet-on ROR gamma CHO cells were dispensed at 1,000 cells in 4 uL of culture medium per well into white wall/solid bottom 1536-well plates using a Multidrop Combi (Thermo Scientific, Waltham, MA) dispenser. Following incubation at 37 C and 5% CO2 for 4 hr, 23 nL of compounds dissolved in DMSO, positive controls or DMSO only were transferred by a Pintool station (Kalypsys, San Diego, CA) and after 2 hr incubation at 37 C, one ul of 1 uM (final concentration) of Doxycycline Hyclate was added to all the wells by using a Flying Reagent Dispenser (FRD) (Aurora Discovery, San Diego, CA). After 16 hr incubation at 37 C and 5% CO2, 5 uL of ONE-Glo reagent (Promega Corporation, Madison, WI) was added to each assay plate using FRD. After 30 min incubation at room temperature, luminescence was quantified on a ViewLux plate reader (Perkin Elmer, Waltham, MA).
% is set by controls: 0 for no effect and ±100 for the full control effect; potency is the fitted concentration of half-maximal effect.

Which “activity change, negative = inhibition” value does the source give for `Nc1ccn([C@H]2CS[C@@H](CO)O2)c(=O)n1` here?
The value was -1.43%.

Which “activity change, negative = inhibition” value does the source give for `Nc1ccc(S(=O)(=O)NCc2ccccc2)cc1` here?
Its value is 10.6% [at 42.5 µM].

With `O=C(O)CCCc1c[nH]c2ccccc12` as the molecule, how does the “activity change, negative = inhibition” value read?
Its value is 11.2%.

With `CCOC(=O)c1ccc(NC(=O)CN2CCCCC2)cc1` as the molecule, how does the “activity change, negative = inhibition” value read?
The value was -4.84% [at 42.5 µM].

`CS(=O)(=O)c1ccc([C@@H](C[C@H]2CCC(=O)C2)C(=O)Nc2cnccn2)cc1Cl` was tested. Which “activity change, negative = inhibition” value did it give?
The value was 5.71%.

`COc1cc(NC(C)CCCN)c2ncccc2c1` (stereo not given) was tested. Which “activity change, negative = inhibition” value did it give?
Its value is 16.5% [at 42.5 µM].

Which “activity change, negative = inhibition” value does the source give for `CCN(CC)CC(=O)Nc1c(C)cccc1C(=O)OC` here?
The value was -6.21% [at 42.5 µM].

Which “activity change, negative = inhibition” value does the source give for `NC(=O)CCCCC(N)=O` here?
Its value is 0.377%.

For `CC(C)c1ccc(C#N)cc1`, which “activity change, negative = inhibition” value is on record?
Its value is 6.91%.

`CC(=O)c1ccc[nH]1` was tested. Which “activity change, negative = inhibition” value did it give?
The value was 4.08%.

How did the “activity change, negative = inhibition” value turn out when `COc1ccc(-c2cc(=S)ss2)cc1` was run?
Its value is 45.5% [at 42.5 µM].

How did the “activity change, negative = inhibition” value turn out when `CCCCCCCCCCCCCOS(=O)(=O)O` was run?
The value was 1.93%.

How did the “activity change, negative = inhibition” value turn out when `Cc1ccc2c(c1[N+](=O)[O-])C(=O)c1ccccc1C2=O` was run?
The value was 66.7% [at 42.5 µM].

How did the “activity change, negative = inhibition” value turn out when `COC(=O)Nc1nc2ccc(C(=O)C3CC3)cc2[nH]1` was run?
Its value is 56.1% [at 42.5 µM].

For `Cc1cccc(C)c1NC(=O)c1cc(S(N)(=O)=O)c(Cl)cc1O`, which “activity change, negative = inhibition” value is on record?
The value was 59% [at 42.5 µM].

How did the “activity change, negative = inhibition” value turn out when `CC(C)CC(O)CC(C)C` was run?
Its value is 3.49%.

`CC12CC3CC(C)(C1)CC(N)(C3)C2` was tested. Which “activity change, negative = inhibition” value did it give?
The value was -22.8% [at 42.5 µM].

For `CCN(CC)C(=O)N1CCN(C)CC1`, which “activity change, negative = inhibition” value is on record?
Its value is -0.152% [at 42.5 µM].

How did the “activity change, negative = inhibition” value turn out when `O=C(NC(Cc1cc(=O)[nH]c2ccccc12)C(=O)O)c1ccc(Cl)cc1` (stereo not given) was run?
The value was 1.89% [at 42.5 µM].

For `CCCCCCC(O)CCOC(C)=O` (stereo not given), which “activity change, negative = inhibition” value is on record?
The value was 0.671% [at 240 µM].

How did the “activity change, negative = inhibition” value turn out when `COC(C)(C)OC` was run?
Its value is 0.662%.

`CCN(CC)c1cccc(O)c1` was tested. Which “activity change, negative = inhibition” value did it give?
The value was 29.1%.

`CCCCCCC(O)CCCCCCCCCCC(=O)OC` (stereo not given) was tested. Which “activity change, negative = inhibition” value did it give?
Its value is 9.43%.

With `CC(C)(O)c1coc(S(=O)(=O)NC(=O)Nc2c3c(cc4c2CCC4)CCC3)c1` as the molecule, how does the “activity change, negative = inhibition” value read?
The value was -14.2%.

For `CCCCCC`, which “activity change, negative = inhibition” value is on record?
Its value is 7.73%.

For `C1=CCC2CC=CC2C1` (stereo not given), which “activity change, negative = inhibition” value is on record?
The value was 57.3%.

With `Cc1c(C2(c3cc(Br)c(O)c(Br)c3C)OS(=O)(=O)c3ccccc32)cc(Br)c(O)c1Br` as the molecule, how does the Potency read?
The Potency was 5.93 µM (active).

With `COC(=O)c1sccc1S(N)(=O)=O` as the molecule, how does the “activity change, negative = inhibition” value read?
The value was 1.74%.

How did the “activity change, negative = inhibition” value turn out when `O=C(O)CCC(=O)c1ccc(-c2ccccc2)cc1` was run?
The value was 136% [at 42.5 µM].

For `COc1ccc(C(=O)NCc2ccc(OCCN(C)C)cc2)cc1OC`, which “activity change, negative = inhibition” value is on record?
Its value is -2.45% [at 42.5 µM].

`[Cl][Nd]([Cl])[Cl]` was tested. Which “activity change, negative = inhibition” value did it give?
The value was 11.7%.

`COC(=O)CC(C(C)=O)C(=O)OC` (stereo not given) was tested. Which “activity change, negative = inhibition” value did it give?
Its value is 2.3%.

Which “activity change, negative = inhibition” value does the source give for `Cc1oc(=O)oc1COC(=O)[C@@H]1N2C(=O)[C@@H](NC(=O)[C@H](N)c3ccccc3)[C@H]2SC1(C)C` here?
The value was 11.3% [at 42.5 µM].

With `CC1C(C)(C)C2=C(C(=O)CCC2)C1(C)C` (stereo not given) as the molecule, how does the “activity change, negative = inhibition” value read?
Its value is 2.24%.

Which “activity change, negative = inhibition” value does the source give for `C=CCOC(=O)COCCC(C)C` here?
The value was -16.6%.

`CC(C)(C)C1(CCc2ccc(Cl)cc2)CO1` (stereo not given) was tested. Which “activity change, negative = inhibition” value did it give?
Its value is -0.186%.

How did the “activity change, negative = inhibition” value turn out when `COc1cc(OC)c2ccc(=O)oc2c1` was run?
Its value is -2.85%.

With `CCCCCCOC(=O)CCCCC` as the molecule, how does the “activity change, negative = inhibition” value read?
The value was -7.42%.

`C[C@H](CS)C(=O)N1CCC[C@H]1C(=O)O` was tested. Which “activity change, negative = inhibition” value did it give?
The value was -4.78% [at 42.5 µM].

For `CC1CCCC(=O)C1=O` (stereo not given), which “activity change, negative = inhibition” value is on record?
The value was -8.24%.
